Inconclusive results are not listed. Calls of active or inactive are those of the source. Unless noted, no rule for the calls is given here.

A short description of assay [1]: qHTS profiling of the MIPE4 collection as inhibitors of Plasmodium falciparum (DD2) proliferation (AID 743345). The note with it: P. falciparum Dd2 in erythrocytes, SYBR Green DNA, 72 h; at 28.5 µM (top of the series) unless noted. The method, boiled down: (§1)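 Erythrocytes infected with P. falciparum (0.3% parasitemia, 2.5% hematocrit) incubated with compounds 72 h at 37 C, 5% CO2. Lysis with saponin/Triton buffer containing SYBR Green I, overnight at room temperature in the dark; DNA fluorescence (485/535 nm) normalised to 0.29 uM artemisinin and DMSO.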
(In qHTS, concentration-response curves come from the screen itself.)

Assay [2] can be described thus: qHTS profiling of the MIPE4 collection as inhibitors of Plasmodium falciparum (DD2) proliferation (Rep 2) (AID 743346). The note with it: P. falciparum Dd2 in erythrocytes, SYBR Green DNA, 72 h; at 28.5 µM (top of the series) unless noted. In short, it runs like this:
as §1

Assay [3] can be described thus: High-throughput drug toxicity screening in the BPDCN cell line Gen2.2 (AID 1224824).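 Also: cells exposed to compounds for 48 h before reading.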 The note with it: Gen2.2 BPDCN cells; at 45.8 µM (top of the series) unless noted. In short, it runs like this: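 Gen2.2 cells (500/well) in phenol red-free RPMI with 10% FBS were exposed to compounds for 48 h at 37 °C, 5% CO2. Viability was read by CellTiter-Glo luminescence and normalized to DMSO (100%) and 9.2 uM bortezomib (0%).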

The nature of assay [4]: High-throughput drug toxicity screening in the BPDCN cell line Cal-1 (AID 1224825). The conditions noted are these: Cal-1 BPDCN cell viability, qHTS; at 45.8 µM (top of the series) unless noted. The method, boiled down:
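Exponentially growing Cal-1 cells, 500 per well in phenol red-free RPMI with 10% FBS, were exposed to compounds for 48 h at 37 °C, 5% CO2. Viability was read by CellTiter-Glo luminescence and normalised to DMSO (100%) and 9.2 uM bortezomib (0%).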

Assay [5] can be described thus: qHTS assay for measurement of the activity of small molecule inhibitors on Zika virus induced Caspase-3 activity in human iPSC derived neural progenitor cells (hNPCs) (AID 1224857; active = well fitted curve in the direction sought with a large enough effect; an effect the other way counts as inactive or inconclusive; also: nearly all actives have a fitted effect of over 65% in size; also: potency is read from the fitted curve at half-maximal effect). In short, it runs like this: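 Pretreat hNPCs with compound 1 h; infect ZIKV 2 FFU/cell; 6 h 37 C, 5% CO2; Caspase-Glo 3/7, 30 min RT; luminescence; normalize to no-virus and virus-only wells.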

The nature of assay [6]: qHTS assay for measurement of the activity of small molecule inhibitors on Zika virus induced Caspase-3 activity in human astrocytoma cells (AID 1224859; active = well fitted curve in the direction sought with a large enough effect; an effect the other way counts as inactive or inconclusive;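 also: plate controls were ZIKV-infected untreated cells for no effect and uninfected cells for full effect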). In short, it runs like this:
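Human SNB-19 astrocytoma cells in RPMI 1640 with 10% FBS receive compound one hour ahead of Zika virus at 2 FFU/cell. After 6 h infection, caspase-3/7 activity is detected by Caspase-Glo luminescence.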

Assay [7] can be described thus: qHTS profiling of the MIPE4 collection as inhibitors of Plasmodium falciparum (HB3) proliferation (AID 743347).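 Also: plate controls were DMSO vehicle wells for no effect and artemisinin wells for full effect.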 The note with it: P. falciparum HB3 in erythrocytes, SYBR Green DNA, 72 h; at 28.5 µM (top of the series) unless noted. The method, boiled down:
as §1

The nature of assay [8]: qHTS Screen of the MIPE 4.0 Collection Against Ewings Sarcoma (RDES) (AID 1259252; active = well fitted curve in the direction sought with a large enough effect; an effect the other way counts as inactive or inconclusive; also: nearly all actives have a fitted effect of over 35% in size; also: potency is read from the fitted curve at half-maximal effect). The method, boiled down:
(§2)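 Compound titrations go onto adherent log-phase cells 4 h after seeding, incubate 48 h at 37C, then CellTiter-Glo luminescence reports viability relative to DMSO and cell-free controls.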

Assay [9] can be described thus: qHTS Screen of the MIPE 4.0 Collection Against Ewings Sarcoma (EW8) (AID 1259255; active = well fitted curve in the direction sought with a large enough effect; an effect the other way counts as inactive or inconclusive; also: nearly all actives have a fitted effect of over 35% in size; also: potency is read from the fitted curve at half-maximal effect;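 as to viability: 100% = DMSO-treated cells and 0% = medium-only wells without cells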). The method, boiled down: as §2
Assay [10] can be described thus: qHTS profiling of the MIPE4 collection as inhibitors of Plasmodium falciparum (3D7) proliferation (AID 743344).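 Also: scaled between DMSO vehicle wells and 0.29 µM artemisinin as full inhibition.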 The conditions noted are these: P. falciparum 3D7 in erythrocytes, SYBR Green DNA fluorescence, 72 h; at 28.5 µM (top of the series) unless noted. The method, boiled down:
as §1

Assay [11] is described as follows: qHTS Screen of the MIPE 4.0 Collection Against Ewings Sarcoma (TC71) (AID 1259253; active = well fitted curve in the direction sought with a large enough effect; an effect the other way counts as inactive or inconclusive; also: nearly all actives have a fitted effect of over 40% in size; also: potency is read from the fitted curve at half-maximal effect). The method, boiled down: as §2
Assay [12] is described as follows: qHTS profiling for inhibitors of Plasmodium falciparum (3D7) proliferation (AID 743322).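 Also: infected erythrocytes exposed to compound for 72 h before lysis; 100% = DMSO vehicle wells and 0% = 0.29 µM artemisinin.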 The conditions noted are these: P. falciparum 3D7 proliferation; at 28.7 µM (top of the series). The method, boiled down:
as §1

Assay [13] can be described thus: qHTS profiling for inhibitors of Plasmodium falciparum (DD2) proliferation (AID 743323). The conditions noted are these: lower = more inhibition; at 28.7 µM (top of the series). The method, boiled down:
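Parasite proliferation measured via DNA-dye fluorescence, as uninfected erythrocytes lack DNA. Cultures at 0.3% parasitemia and 2.5% hematocrit incubated 72 h with compound; signal scaled between vehicle and 0.29 uM artemisinin wells.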

The nature of assay [14]: qHTS profiling for inhibitors of Plasmodium falciparum (HB3) proliferation (AID 743324; active = well fitted curve in the direction sought with a large enough effect; an effect the other way counts as inactive or inconclusive;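 also: 100% = DMSO vehicle wells and 0% = artemisinin-treated control wells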). The note with it: Plasmodium falciparum HB3 blood-stage proliferation; at 28.7 µM (top of the series). The method, boiled down:
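P. falciparum HB3 grown in erythrocytes (0.3% parasitemia, 2.5% hematocrit final) with compound for 72 h at 37 C, 5% CO2. Parasite DNA detected by SYBR Green after saponin/triton lysis overnight; normalized to 0.29 uM artemisinin and DMSO.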

For `Cc1[nH]c(C=C2C(=O)Nc3ccc(S(=O)(=O)Cc4c(Cl)cccc4Cl)cc32)c(C)c1C(=O)N1CCC[C@H]1CN1CCCC1`, in assay [1], the parasite growth remaining, % of DMSO control (lower = more inhibition) was 8.07%. In addition, the parasite growth, % of control (lower = inhibition) in [2] worked out at 12%. For the same compound, in assay [3], the cell viability, % of control (lower = more cytotoxic) amounted to 6.62%. Besides, in assay [4], the viability (% of control) was determined as 2.43%. Also, the Potency entry in assay [5] and in [6] was “inactive” in each case.
Consider `CC(C(=O)O)c1ccc(-c2ccccc2)c(F)c1` (configuration not stated), for which the growth, % of control in assay [7] was 96%. Moreover, the cell viability, % of control (lower = more cytotoxic) in assay [3] is 84.9%. The viability (% of control) in assay [4] was 96.9%. The Potency in [5] is 16.6 µM (active); in assay [8], 18.7 µM (active). Moreover, the Potency entry in [9] is “inactive”.
`NC(=O)c1cccc2[nH]c(-c3ccc([C@H]4CCCN4)cc3F)nc12` had a parasite growth, % of DMSO control in [10] of 5.38%. Besides, the parasite growth remaining, % of DMSO control (lower = more inhibition) in [1] turned out to be 43.5%. Also, in assay [2], the parasite growth, % of control (lower = inhibition) was 8.83%. In assay [7], this compound showed a growth, % of control of 2.5%. Further, the cell viability, % of control (lower = more cytotoxic) in assay [3] turned out to be 104%. In [4], this compound showed a viability (% of control) of 19.9%. Moreover, the Potency in assay [5] is 18.7 µM (active); in assay [8], 7.43 µM (active); in [11], 14.8 µM (active); in [9] it was 18.7 µM (active).
`Cc1ccn(-c2ccc(-c3ncco3)cc2)c(=O)c1-c1ccc2nc(N)ncc2c1` yielded a parasite growth, % of DMSO control in [10] of 21.1%. Further, the parasite growth remaining, % of DMSO control (lower = more inhibition) in assay [1] worked out at 78.6%. The compound further came in with a parasite growth, % of control (lower = inhibition) in assay [2] of 56.7%. Also, the growth, % of control in assay [7] was 72.3%. For the same compound, the cell viability, % of control (lower = more cytotoxic) in [3] amounted to 316%. Further, in assay [4], the viability (% of control) stood at 62.2%. Also, the Potency result in assay [5] was “inactive”. In addition, the Potency in assay [11] is 16.6 µM (active).
With `CCn1c(C(=O)N(C2CC2)C2CC2)cc2c3c(ncn3C)c(Nc3cc(C)n(C)n3)nc21`, the parasite growth remaining, % of DMSO control (lower = more inhibition) in [1] came to 12.4%. In assay [2], this compound returned a parasite growth, % of control (lower = inhibition) of 23.5%. The compound also returned a growth, % of control in [7] of 11.5%. Further, the cell viability, % of control (lower = more cytotoxic) in assay [3] turned out to be 144%. The viability (% of control) in [4] worked out at 90.8%. Besides, the Potency entry in assay [5] and in assay [6] was “inactive” throughout.
`CC(C)C[C@H](CC(=O)O)C(=O)N[C@@H](Cc1c[nH]c2ccccc12)C(=O)N[C@@H](C)c1ccccc1`: the parasite growth remaining, % of DMSO control (lower = more inhibition) in assay [1] was 77.8%. Further, in assay [7], the growth, % of control was 34.7%. For the same compound, in [3], the cell viability, % of control (lower = more cytotoxic) came out at 161%. In assay [4], this compound showed a viability (% of control) of 6.64%. Further, the Potency result in assay [5] and in assay [6] was “inactive” throughout.
As for `CC(=O)N(C)C1(c2ccccc2)CCN(CCC[C@]2(c3ccc(Cl)c(Cl)c3)CCCN(C(=O)c3ccccc3)C2)CC1`, in [12], the remaining parasite growth % (stronger effect = lower value) is -0.589%. For the same compound, in assay [13], the activity, percent of control is -0.455%. The remaining proliferation (% of control), lower = more inhibition in assay [14] was -1.35%. Besides, the parasite growth, % of DMSO control in assay [10] is 6.96%. Further, the parasite growth remaining, % of DMSO control (lower = more inhibition) in assay [1] was 7.14%. Also, the parasite growth, % of control (lower = inhibition) in assay [2] came to 38.7%. The cell viability, % of control (lower = more cytotoxic) in assay [3] stood at 9.34%. For the same compound, in [4], the viability (% of control) stood at 7.8%. For the same compound, the Potency entry in assay [5] is “inactive”. In addition, the values for the Potency in assay [8], in assay [11] and in assay [9] were 26.4 µM (active), 20.9 µM (active) and 23.5 µM (active), respectively.
For `C[C@H](NC(=O)C(=O)Nc1ccccc1C(C)(C)C)C(=O)N[C@@H](CC(=O)O)C(=O)COc1c(F)c(F)cc(F)c1F`, in [10], the parasite growth, % of DMSO control stood at 73.8%. The parasite growth remaining, % of DMSO control (lower = more inhibition) in assay [1] came to 107%. In assay [2], this compound had a parasite growth, % of control (lower = inhibition) of 49.8%. Further, the growth, % of control in assay [7] was determined as 405%. In [3], the cell viability, % of control (lower = more cytotoxic) amounted to 200%. For the same compound, the viability (% of control) in assay [4] worked out at 8.98%. The Potency in assay [5] is 2.35 µM (active). Further, the Potency result in [8], in assay [11] and in [9] was “inactive” each time.
`Cc1ccc(C(C)(O)c2nc3ccccc3s2)c(C)c1` (configuration not stated): in [10], the parasite growth, % of DMSO control came to 61.8%. In addition, the parasite growth remaining, % of DMSO control (lower = more inhibition) in [1] came to 90.2%. Besides, the growth, % of control in assay [7] stood at 95.9%. In addition, the cell viability, % of control (lower = more cytotoxic) in assay [3] is 129%. The same compound returned a viability (% of control) in assay [4] of 6.97%. In addition, the Potency result in assay [5] and in assay [6] was “inactive” throughout.

The values are drawn from PubChem BioAssay (NCATS).
